The campaign covered roughly 53,000 sequences. About 3,700 (7%) were called active.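 The calls were made as follows: active = gene knockdowns whose robust z-score for IL-1 alpha signal is at least 2 or at most -2, so actives lie on both sides; inactive = the rest.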 This excerpt belongs to a sample that is enriched for actives.
assay: Components of the Cytosolic LPS Sensing Pathway: Gene Identification via Genome-wide siRNA Screen; settings: RAW264.7 macrophages, IL-1a HTRF, actives lie on both sides, screened at 100 nM (by protocol), cells primed 5 h with Pam3CSK4 first;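 also: robust z of the log signal after scaling to non-targeting control siRNA wells of the plate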
Summary of the method: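 Cells (RAW264.7, 1×10^4 per well) were transfected with siRNA at 100 nM and cultured 48h at 37 degrees C. Pam3CSK4 was added for 5 hours; LipidA transfection followed for 24 hour. IL-1a was then measured by HTRF.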

z-score, active:
GGAAGAGCAGGAGGAAACATT against Mea1 -2.01
GGAAAUUUCAGAGCUCAAGTT against Trpc2 -2.81
GGCAGAAAGACAUUUUCUUTT against Ift80 -2.53
CCGGAGCACCAUUAAGGUUTT against Nudt11 4.75
GGUCUUCUCCGAGUACUUUTT against Ap1m1 4.38
GGAGAUUAGUUACUUCCAGTT against Slc1a7 3.5
GGAAGCUGUGGAGAAACUATT against Acox2 2.22
GCCCUUUCCGUCUGAAAUCTT against Hydin 2.06
GGUAGCAGUUGCUUUAAUATT against Siah2 2.65
GGAGGCCAUCACACUUAGATT against 4933421I07Rik -2.27
GGUGGAGUUUAAACUUACATT against Atp4b 5.64
GGGUUUUUUCCAGUCAUCUTT against Nfx1 -2.02

z-score, inactive:
GGUUCACGAGCUAAGCUGUTT against Sec23b -1.07
GGUAGCUUAGAGGACUAACTT against Cidec -1.78
AAUGGCAUAGGUCCUAUUATT against Tcaim -0.011
CCCGACCACGUGUUUAUUGTT against Tnfsf12 -1.68
CCUUUACACGUAAAAGAAGTT against Zfp445 -0.194
CCAGGAAUCUAGAUAAUAGTT against BC031181 -1.05
CCCUAUACAGCGUACCCAATT against Eya2 -0.754
GGAGUGGACUCACGUCUAATT against Med23 0.717
GGUAUAGCAAUUUCUACAATT against Chrna2 -0.174
GCCCAUGUUUGUGAGGGUUTT against Fem1al -0.0893
GGUUAAGAUUCCAGAGCCATT against Prune1 -0.297
GGUCGUGCGAUCCACAGAUTT against Vangl2 -0.44
GUUUUGGAUUCCUCUGUCATT against Olfr1097 -1.69
CCUCUCCAGUGUCGACAUUTT against Olfr51 0.347
CCCAAGCACCAGCCCUAUATT against Frmd8 -1.58
GGCUUAAGGUGAGAUAUUCTT against Sp9 -0.524
GGUAACAAACCGAAAGUAUTT against Polr3k -0.539
GGAACAUGGCACUUUCGUGTT against Pcdh10 0.905
GCUACGUUCAGUUCCAUUGTT against Eddm3b -0.321
GCCAAUAAGAACAACGAUGTT against Des 0.732
GCCAGUUGGUUACUAUGGATT against Tax1bp3 -0.412
GGAGCUUGCUCAGACUACUTT against Cct8 -0.914
CCUAAAUUUGAGGUAACCUTT against Zbtb21 0.571
GCGGCAACAUUCAAAGUGGTT against Itgb2l -1.94
GGAAGACUUGUUCAACUGGTT against Grwd1 -0.88
GCUCUUAUCAGCAUGUAUATT against Birc6 1.7
GGAAGAAUCGUUUAUGACATT against Ppp4r2 0.73
GGGUCAUCCACUUUGUCAGTT against Fam177a -0.584
GGAAGCUAUGAACAAUACATT against Sulf2 0.00856
GCUAAAGUGACCUUAAAACTT against Phactr4 -0.382
GGUGUUCUGUAUCUUGUUCTT against Ndn 0.572
GGAAAGAGGGUUUAUUUUGTT against 4930556L07Rik 0.919
GGUGGAUGAGUUGUUCCUUTT against Adck5 0.637
GGAGUUUAAGAAGACGCACTT against Slc26a3 1.62
GCUGUCUAGUACAUCUGACTT against Cry2 -0.32
GGAAAUCAACAGCUCACAUTT against B3gnt9 -0.327
GGGUCAAAUCUGACUGCAUTT against Klf10 0.501
GCAGAAUAUUAACCAGUGUTT against Ptp4a2 1.15
GCCAAUUUGAAGGUUUUCATT against Tlr8 1.58
GCCAGUGUUGGUUAUAAAATT against Isg15 0.673
CGACUAUAGACUCUUGAAUTT against 1810037I17Rik 0.573
GGAACUUACAUGAAUUCCATT against Slco1a4 -0.229
GCUGAUAAGGAGGUACCAUTT against Igf2r 0.916
GCAUUAUCUGUGAAAAUCCTT against En2 0.262
CCCAUAUGAGCUGAAAGCUTT against Il1b -0.878
CGUAGAAGAGUACAUGAUUTT against Pdcd10 -0.526
GGGAAGUUUCUUGAAGCACTT against Rfxank 0.103
GCCAUCAAUGAUGUGCUCUTT against Zswim5 -0.186
GCUCCUUUGGUUCAACAUCTT against Olfr635 -1.78
GGGUACAACUCUUUGAAGATT against Mnat1 0.535
CGAAACCAACAGUUAGAAGTT against Cby1 0.71
GCUAGGAACGAGGAGCUAATT against Prrt3 1.07
GCCGUUUACCUUAGUCUGUTT against Cyb5rl 0.00283
GCUGGGUCAAACAUGACGUTT against Klhl17 0.452
GCUCCAUCUACAAACAAUGTT against Gpr37l1 1.53
GGUGAACCUCAAUAAUAUCTT against Tmod4 0.274
GGUUUAUUGUAAUGGCUAATT against Olfr1271 0.452

— PubChem BioAssay AID1508600 (Functional Genomics Laboratory (NCATS/FGL), 2020)
